Experimental data from PubChem BioAssay (NCI).
Where “and” joins values, the source holds several entries; their conditions need not be identical. Equal values may be shown once. This is part of a sample that, as a whole, favours compounds with a hit. Of some 79,000 tested, about 15% had one in any assay. Unmarked numbers belong to inactive results. Calls of active or inactive are those of the source. Rule as the data show it: active = growth inhibition above about 70%; inactive = the rest.

Assays:
[1] = NCI Yeast Anticancer Drug Screen. Data for the rad50 strain (AID 155);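 also: 0% = growth of vehicle-only cultures of the same strain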; settings: S. cerevisiae rad50 strain growth inhibition, active compounds read high
In short: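 Compounds were tested on a yeast strain with an engineered DNA damage repair alteration; the reported value is growth inhibition normalised to vehicle treatment.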

[2] = NCI Yeast Anticancer Drug Screen. Data for the mec2-1 strain (AID 157); settings: S. cerevisiae mec2-1 strain, active compounds read high
In short: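 Yeast mec2-1 mutant treated with compound. Readout: growth inhibition vs vehicle controls.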

[3] = NCI Yeast Anticancer Drug Screen. Data for the sgs1 mgt1 strain (AID 161);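 also: 0% = growth of cultures given vehicle only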; settings: S. cerevisiae sgs1 mgt1 strain, active compounds read high
In short: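 Inhibition of yeast growth, normalised to vehicle-treated controls, is reported for a strain bearing genetic alterations in DNA damage repair.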

[4] = NCI Yeast Anticancer Drug Screen. Data for the cln2 rad14 strain (AID 165);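 also: 0% = growth equal to vehicle treated cultures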; settings: S. cerevisiae cln2 rad14 strain, active compounds read high
In short: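 cln2 rad14 yeast strain; compound exposure; growth inhibition read vs vehicle controls.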

[5] = NCI Yeast Anticancer Drug Screen. Data for the bub3 strain (AID 167); settings: S. cerevisiae bub3 mutant strain, active compounds read high
In short: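 Growth of a checkpoint-deficient yeast mutant is measured after compound exposure. Values represent inhibition relative to vehicle.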

[6] = NCI Yeast Anticancer Drug Screen. Data for the mlh1 rad18 strain (AID 175); settings: S. cerevisiae mlh1 rad18 strain growth inhibition, active compounds read high
In short: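 Yeast w/ defined DNA-repair lesions; compound exposure; growth vs vehicle controls → % inhibition.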

[7] = at 5.0 µM (retest, dose inferred, filed as 0.5)
[8] = at 50.0 µM (retest, dose inferred, filed as 5.0)

SMILES	growth inhibition [1, 7]	growth inhibition [1, 8]	growth inhibition [2, 7]	growth inhibition [2, 8]	growth inhibition [3, 7]	growth inhibition [3, 8]	growth inhibition [4, 7]	growth inhibition [4, 8]	growth inhibition [5, 7]	growth inhibition [5, 8]	growth inhibition [6, 7]	growth inhibition [6, 8]	growth inhibition ([1]; at 50.0 µM)	growth inhibition ([2]; at 50.0 µM)	growth inhibition ([3]; at 50.0 µM)	growth inhibition ([4]; at 50.0 µM)	growth inhibition ([5]; at 50.0 µM)	growth inhibition ([6]; at 50.0 µM)
[O-][n+]1cccc2cccc(O)c21	2%	61%	-1%	16%	1%	48%	-3%	2%	1%	20%	-12%	49%	–	–	–	–	–	–
O=C(Oc1ccc(Br)cc1)c1ccccc1	–	–	–	–	–	–	–	–	–	–	–	–	0.75% and 5.6%	-12.8% and -7.05%	-4.35% and -0.05%	-13.9% and -27.1%	30.9% and 13.7%	-6.1% and 29.4%
Oc1ccc(Cc2ccc(Cl)cc2)c(O)c1	3%	98% (active)	-5%	99% (active)	-1%	99% (active)	0%	98% (active)	-2%	99% (active)	-33%	98% (active)	–	–	–	–	–	–
Cc1ccccc1N=NC(C#N)C#N	82% (active)	99% (active)	40%	100% (active)	85% (active)	100% (active)	39%	99% (active)	68%	100% (active)	78% (active)	99% (active)	–	–	–	–	–	–
CCOS(=O)(=O)CC(C)(C)C	7%	92% (active)	3%	80% (active)	8%	59%	-1%	13%	4%	68%	-21%	86% (active)	–	–	–	–	–	–
NCCN1C(=O)CNC1=S	-23%	30%	-1%	-4%	3%	3%	0%	-3%	-1%	-5%	10%	17%	–	–	–	–	–	–
CN(C)c1ccc(SC#N)cc1	-4%	92% (active)	2%	85% (active)	-2%	86% (active)	3%	51%	16%	95% (active)	-20%	87% (active)	–	–	–	–	–	–
CCOC(=O)C(NC(C)=O)C(C)=O (stereo not given)	–	–	–	–	–	–	–	–	–	–	–	–	32.5% and 10.9%	-7% and -5.65%	13.1% and 8.85%	-4.15% and -11.7%	1.55% and -3.15%	-5.85% and 11.9%
COc1ccc(N=NC(C#N)C#N)cc1	32%	95% (active)	6%	97% (active)	24%	98% (active)	2%	96% (active)	1%	98% (active)	-10%	96% (active)	–	–	–	–	–	–
OC1Cc2ccccc2CC1O (stereo not given)	–	–	–	–	–	–	–	–	–	–	–	–	-20.1% and -35.1%	-41.4% and -39.9%	-36.5% and -12.3%	-19.6% and -1.5%	-26.1% and -8.8%	–
CC(C)CNC(=O)C(C)O (stereo not given)	13%	88% (active)	2%	18%	4%	40%	2%	14%	0%	7%	12%	40%	–	–	–	–	–	–
C=CCC(N)C(=O)O (stereo not given)	–	–	–	–	–	–	–	–	–	–	–	–	-11.9% and -1%	-20.6% and -4.45%	4.95% and -1.85%	13.5% and 2.3%	-10.6% and 8.3%	-1.7% and -3%
COc1ccc(N=CC2CCCCC2=O)c([N+](=O)[O-])c1 (stereo not given)	25%	69%	29%	42%	-1%	12%	31%	56%	13%	86% (active)	53%	61%	–	–	–	–	–	–
Cc1cc(C(=O)c2ccccc2Cl)ccc1O	10%	98% (active)	-5%	99% (active)	3%	98% (active)	-2%	98% (active)	-3%	99% (active)	10%	98% (active)	–	–	–	–	–	–
O=C(/C=C/c1ccccc1)c1ccc(N=Cc2ccccc2)cc1	-37%	30%	6%	21%	2%	68%	1%	6%	7%	54%	8%	38%	–	–	–	–	–	–
O=C(CBr)C(Br)C(Br)c1ccccc1 (stereo not given)	98% (active)	99% (active)	99% (active)	100% (active)	100% (active)	98% (active)	99% (active)	99% (active)	100% (active)	100% (active)	92% (active)	99% (active)	–	–	–	–	–	–
O=Cc1ccc(O)c(O)c1O	-7%	66%	-3%	54%	-6%	35%	0%	36%	9%	73% (active)	-30%	86% (active)	–	–	–	–	–	–
CC(O)C(=O)NCCc1ccccc1 (stereo not given)	8%	4%	-3%	-2%	-1%	1%	2%	3%	-1%	-2%	4%	10%	–	–	–	–	–	–
c1ccc(CSSCc2ccccc2)cc1	–	–	–	–	–	–	–	–	–	–	–	–	9.45% and -1.4%	-0.35% and -3.15%	3% and 1.85%	-5.5% and -8.2%	4.9% and -9.9%	15.3% and -14.1%
Oc1ccc[n+](Cc2ccccc2)c1	–	–	–	–	–	–	–	–	–	–	–	–	-7.85% and -26.4%	-24.1% and -43.9%	-47.3% and -12.4%	7.35% and 24.6%	-49.5% and -22.8%	-21.8% and -11.4%
COc1c2occc2c(OC)c2c(=O)cc(C)oc12	–	–	–	–	–	–	–	–	–	–	–	–	20.9% and 2.55%	-2.15% and -27.4%	16.8% and 9.95%	-0.65% and 8.7%	7.9% and 5.95%	–
S=c1sc2ccccc2n1CCNc1ccccc1	8%	90% (active)	-3%	73% (active)	4%	98% (active)	7%	25%	6%	92% (active)	-10%	64%	–	–	–	–	–	–
CC(C)(C)S(=O)(=O)O.[Ag]	99% (active)	99% (active)	100% (active)	99% (active)	100% (active)	100% (active)	99% (active)	99% (active)	100% (active)	99% (active)	99% (active)	99% (active)	–	–	–	–	–	–
Nc1cccc2c1-c1ccccc1C2=O	15%	89% (active)	1%	18%	4%	47%	-1%	-7%	1%	15%	-35%	29%	–	–	–	–	–	–
Cc1cc(Cc2cc(C)c(O)c(C(=O)O)c2)cc(C(=O)O)c1O	–	–	–	–	–	–	–	–	–	–	–	–	0.25% and -7.15%	10.1% and -0.4%	2.35% and 0.2%	-91.8% and -2.45%	27.3% and 4.85%	7.05% and -16.3%
